Reference: PubChem BioAssay (Tox21)
Several values for one entry are separate records, joined by “and”; a condition that tells them apart may be missing. Equal values may be shown once. Records with an inconclusive call do not appear. A call without a number means that no potency is given here. Where a structure was tested more than once in an assay, its records may differ in their call. Activity calls are given as the source filed them. Unless noted, calls come from the whole dose curve; as a rule, active = well fitted curve in the direction sought with a large enough effect in the repeat runs; inconclusive = weak or mixed curves; inactive = no such curve, though single readings can be large; an effect the other way counts as inactive or inconclusive.

Key:
[1] = qHTS assay to identify small molecule agonists of the hypoxia (HIF-1) signaling pathway - cell viability counter screen (AID 1224844; calls by dose curve; note: nearly all actives have a fitted effect of over 50% in size; note: potency is the fitted concentration of half-maximal effect); conditions: HRE-bla ME-180 viability, CellTiter-Glo luminescence, 17 h; series mostly up to 76.8 µM
Procedure, shortened: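 Same wells as the HIF-1 reporter screen; ME-180 cells carrying HRE-bla, 17 hr treatment at 37C; CellTiter-Glo luminescence read after 30 min at room temperature.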

[2] = qHTS assay to identify small molecule agonists of H2AX (AID 1224845; active = well fitted activation curve with a large enough effect in the signal ratio in the repeat runs, not every such curve was filed as active; the % refers to the signal ratio); conditions: CHO-K1 phospho-H2AX Ser139 HTRF, 3 h; series mostly up to 154 µM
Procedure, shortened: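 Wild-type CHO-K1 cells, plated overnight, exposed 3hr at 37C to 15 concentrations (0.76% DMSO final). Lysed, then HTRF anti-pH2AX (S139) cryptate and anti-H2AX-d2 antibodies, 24 hr room temperature; 665/620 nm emission read.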

[3] = qHTS assay to identify small molecule agonists of the hypoxia (HIF-1) signaling pathway (AID 1224846; active = well fitted activation curve with a large enough effect in the signal ratio in the repeat runs, not every such curve was filed as active; the % refers to the signal ratio); conditions: HRE-bla ME-180 cells, beta-lactamase ratio, 17 h; series mostly up to 76.8 µM
Procedure, shortened: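 In ME-180 cells bearing an HRE-bla construct, 17 h treatment with DMSO-dissolved compounds at 37C was followed by CCF4-AM loading to quantify reporter induction.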

[4] = qHTS assay to identify small molecule agonists of H2AX - cell viability counter screen (AID 1224847; calls by dose curve; note: top concentration of the series differs between compounds; nearly all actives have a fitted effect of over 30% in size); conditions: CHO-K1 viability, CellTiter-Glo luminescence, 3 h; series mostly up to 154 µM
Procedure, shortened: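 After overnight plating of 1000 CHO-K1 cells per well, a 15-concentration compound series was applied for 3 hr at 37C. Luminescence from CellTiter-Glo, read following 30 min at room temperature, reflected cell viability.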

[5] = qHTS assay to identify small molecule antagonists of the estrogen related receptor (ERR) signaling pathway from Tox21 library (AID 1224848); conditions: ERR reporter cell line, luciferase antagonist mode, 18 h; series mostly up to 92.4 µM; note: nearly all actives have a fitted effect of over 50% in size
Procedure, shortened: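 Quantitative high-throughput format: ERR reporter cells (2,000/well) pre-incubated 6 h, treated 18 h at 37 C with compounds in DMSO alongside positive and negative controls, then read by ONE-Glo luminescence.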

[6] = qHTS assay to identify small molecule agonists of the estrogen related receptor (ERR) signaling pathway from Tox21 library (AID 1224849; calls by dose curve; note: nearly all actives have a fitted effect of over 15% in size); conditions: ERR reporter cell line, ONE-Glo luciferase, 18 h
Procedure, shortened: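 Reporter cells (ERR, NTP source) treated with Tox21 10K compounds 18 h, 37 C. Readout: ONE-Glo luminescence, 30 min RT.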

[7] = qHTS RealTime-Glo MT Cell Viability Assay in HepG2 cells - 24 hour (AID 1224867); conditions: RealTime-Glo luminescence; series mostly up to 76.8 µM; note: nearly all actives have a fitted effect of over 50% in size; note: potency is the fitted concentration of half-maximal effect
Procedure, shortened: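 Real-time, nonlytic viability: 600 HepG2 cells/well mixed with NanoLuc enzyme plus prosubstrate; 5 h settle, compound (DMSO) added by pintool; luminescence monitored over 40 h at 37 C.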

[8] = qHTS RealTime-Glo MT Cell Viability Assay in HEK293 cells - 32 hour (AID 1224868); conditions: RealTime-Glo luminescence; series mostly up to 76.8 µM; note: nearly all actives have a fitted effect of over 50% in size; note: potency is the fitted concentration of half-maximal effect; for activity change, negative = cytotoxic: top concentration of the series differs between compounds
Procedure, shortened: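 Cells + reagent dispensed (600 cells/well, HEK293) → 5 h at 37 C/5% CO2 → 23 nL compound in DMSO pinned → 40 h at 37 C → luminescence read at 0, 8, 16, 24, 32, 40 h.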

[9] = A CellTox Green Cytotoxicity Assay to monitor cytotoxicity in HEK293 cells - 0 hour (AID 1224869); conditions: CellTox Green fluorescence; series mostly up to 76.8 µM; note: nearly all actives have a fitted effect of over 50% in size
Procedure, shortened: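 Homogeneous no-lysis format: HEK293 cell suspension mixed with CellTox Green reagent, seeded, incubated 5 h at 37 C/5% CO2, then dosed by pintool with compound in DMSO.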

[10] = qHTS RealTime-Glo MT Cell Viability Assay in HepG2 cells - 40 hour (AID 1224870); conditions: RealTime-Glo luminescence; series mostly up to 76.8 µM; note: nearly all actives have a fitted effect of over 50% in size; note: potency is the fitted concentration of half-maximal effect
Procedure, shortened: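 HepG2 cells (600/well) mixed with RealTime-Glo MT reagent, settled 5 h at 37 C/5% CO2 before compound addition. Nonlytic NanoLuc luminescence from viable-cell prosubstrate reduction read repeatedly during 40 h treatment at 37 C.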

Row | SMILES | Potency [1] | Potency [2] | outcome [3] | Potency [4] | Potency [5] | activity change, positive = activation ([6]; at 92.4 µM (top of the series)) | Potency [7] | Potency [8] | Potency [9] | Potency [10] | activity change, positive = activation ([6]; at 42.5 µM (top of the series)) | activity change, negative = cytotoxicity [7] | activity change, negative = cytotoxic [10]
1 | O=C1CCc2ccccc2O1 | inactive | inactive | inactive | inactive | inactive | -2.99% (inactive) and -9.1% (inactive) | inactive | inactive | inactive | inactive |  |  | 
2 | COCCOCCOCCO | inactive | inactive | inactive | inactive | inactive | 3.34% (inactive) and 5.65% (inactive) | inactive | inactive | inactive |  |  |  | 
3 | C1COCCN1 | inactive | inactive | inactive |  |  |  | inactive | inactive | inactive | inactive |  |  | 
4 | O=S1(=O)CCCO1 | inactive | inactive | inactive |  |  |  | inactive | inactive | inactive | inactive |  |  | 
5 | CCOC(=O)C(C)Oc1ccc(Oc2cnc3cc(Cl)ccc3n2)cc1 (stereo not drawn) | inactive | inactive | inactive |  |  |  | inactive | 39.9 µM (active) | inactive | inactive |  |  | 
6 | Cc1ccc(N)c([N+](=O)[O-])c1 | inactive | inactive | inactive | inactive |  |  | inactive | inactive | inactive | inactive |  |  | 
7 | NCCN | inactive | inactive | inactive |  |  |  | inactive and 38.9 µM (active) | inactive |  |  |  |  | 
8 | Brc1nc2ccccc2s1 | inactive | inactive | inactive | inactive |  |  | inactive | inactive |  | inactive |  |  | 
9 | Nc1cc([N+](=O)[O-])ccc1C(=O)O | inactive | inactive | inactive |  |  |  | inactive | inactive | inactive | inactive |  |  | 
10 | CCCOCCO | inactive | inactive | inactive | inactive |  |  | inactive | inactive | inactive | inactive |  |  | 
11 | CC1(C)O[C@@H]2C[C@H]3[C@@H]4C[C@H](F)C5=CC(=O)C=C[C@]5(C)[C@@]4(F)[C@@H](O)C[C@]3(C)[C@]2(C(=O)CO)O1 | inactive | inactive | inactive |  |  |  | inactive | inactive | inactive | inactive |  |  | 
12 | O=C(O)c1cc(=O)[nH]c(=O)[nH]1 | inactive | inactive | inactive |  | inactive | 2.48% (inactive) | inactive | inactive |  | inactive |  |  | 
13 | [Na+] | inactive | inactive | inactive | inactive |  |  | inactive | inactive | inactive | inactive and 38.9 µM (active) |  |  | 
14 | CC(=O)Oc1ccc(C(c2ccc(OC(C)=O)cc2)c2ccccn2)cc1 | 109 nM (active) and 756 nM (active) | inactive | inactive |  |  |  | inactive | inactive | inactive |  |  |  | 
15 | Cc1ccc(S(=O)(=O)O)cc1C | inactive | inactive | inactive |  |  |  | inactive | inactive |  |  |  |  | 
16 | C=CN1CCCC1=O | inactive | inactive | inactive | inactive |  |  | inactive | inactive |  | inactive |  |  | 
17 | COc1ccc(C(=O)c2ccccc2O)c(O)c1 | inactive | inactive | inactive |  | inactive | -27.1% (inactive) | inactive | inactive | inactive | inactive | -1.96% (inactive) |  | 
18 | CCCCCCOCCOCCO | inactive | inactive | inactive | inactive |  |  | inactive | inactive | inactive | inactive |  |  | 
19 | CCCCCC=O | inactive | inactive | inactive |  | inactive | 8.48% (inactive) and 5.45% (inactive) | inactive | inactive | inactive |  |  |  | 

Row | SMILES | Potency [1] | Potency [2] | outcome [3] | Potency [4] | Potency [5] | activity change, positive = activation ([6]; at 92.4 µM (top of the series)) | Potency [7] | Potency [8] | Potency [9] | Potency [10] | activity change, positive = activation ([6]; at 42.5 µM (top of the series)) | activity change, negative = cytotoxicity [7] | activity change, negative = cytotoxic [10]
20 | CN(C)C | inactive | inactive | inactive | inactive |  |  | inactive | inactive | inactive | inactive |  |  | 
21 | O=[Se](O)O | inactive | inactive | inactive | inactive |  |  |  | 19.5 µM (active) |  | 21.9 µM (active) |  | -0.447% [at 15.8 µM] (inactive) | 2.31% [at 15.8 µM] (inactive)
22 | c1ccc2ncccc2c1 | inactive | inactive | inactive | inactive |  |  | inactive | inactive | inactive | inactive |  |  | 
23 | Nc1ccc2c(c1)C(=O)c1ccccc1C2=O | inactive | inactive | inactive |  |  |  | inactive | inactive | inactive |  |  |  | 
24 | Oc1c(Cl)ccc(Cl)c1Cl | inactive | inactive | inactive |  | inactive | 1.41% (inactive) and -6.03% (inactive) | inactive | inactive |  |  |  |  | 
25 | NCCOCCO | inactive | inactive | inactive |  | inactive | -2.16% (inactive) and 1.44% (inactive) | inactive | inactive | inactive |  |  |  | 
26 | CCCCCCCCCCCCCO | inactive | inactive | inactive |  | inactive | 0.0318% (inactive) and 3.04% (inactive) | inactive | inactive | inactive | inactive |  |  | 
27 | Cc1ccc(C)c(O)c1 | inactive | inactive | inactive | inactive |  |  | inactive | inactive |  | inactive |  |  | 
28 | Cc1ccc(S(=O)(=O)NCl)cc1 | inactive | inactive | inactive |  | inactive | 5.11% (inactive) and 6.95% (inactive) | inactive | inactive | inactive |  |  |  | 
29 | COC(=O)c1ccc(C)cc1 | inactive | inactive | inactive |  |  |  | inactive | inactive | inactive | inactive |  |  | 
30 | Clc1ccc(Sc2cc(Cl)c(Cl)cc2Cl)cc1 | inactive | inactive | inactive | inactive |  |  | inactive | inactive | inactive | inactive |  |  | 
31 | C=CC(C)(O)CCC=C(C)C (stereo not drawn) | inactive | inactive | inactive |  |  |  | inactive | inactive | inactive |  |  |  | 
32 | O=C(O)CCCC(=O)O | inactive | inactive | inactive | inactive |  |  | inactive | inactive | inactive | inactive |  |  | 
33 | [O-]/[N+](=N\O)c1ccccc1 | inactive | inactive | inactive |  | inactive | 4.43% (inactive) and 12.7% (inactive) | inactive | inactive |  | inactive |  |  | 
34 | CC(=O)[C@H]1CC[C@H]2[C@@H]3CC=C4C[C@@H](O)CC[C@]4(C)[C@H]3CC[C@]12C | inactive | inactive | inactive |  | inactive | -23.4% (inactive) | inactive | inactive | inactive |  | -14.3% (inactive) |  | 
35 | C=CCCCCCCCCCC | inactive | inactive | inactive | inactive |  |  | inactive | inactive | inactive | inactive |  |  | 
36 | C=C[C@@]1(C)CC(=O)[C@]2(O)[C@@]3(C)[C@@H](O)CCC(C)(C)[C@@H]3[C@H](O)[C@H](OC(C)=O)[C@@]2(C)O1 | 38.9 µM (active) | inactive | inactive | inactive |  |  | inactive | inactive | inactive | inactive |  |  | 
37 | CCC/C=C/C=O | inactive | inactive | inactive |  |  |  | inactive | inactive |  |  |  |  | 
38 | CC(=O)Oc1c(C)c(C)c2c(c1C)CC[C@@](C)(CCC[C@H](C)CCC[C@H](C)CCCC(C)C)O2 | inactive | inactive | inactive |  | inactive | 5.86% (inactive) | inactive | inactive | inactive | inactive | 0% (inactive) |  | 
